# Test results reported in PubChem BioAssay AID1272365 (Small Molecule Screening Facility, UW Madison, 2018).
# Where “and” joins values, the source holds several entries; their conditions need not be identical. Identical values can stand only once. Out of some 430,000 compounds screened, about 2,600 (0.6%) were called active. No stated cut-off is given here; in the data, active means inhibition mostly above about 37% (no sharp cut-off); inactive means mostly below about 20%. Many of the other results were omitted from the sample, so actives are more common in it than they were.
# Tested on: PriA–SSB C-terminal tail interaction (Klebsiella pneumoniae)
# Assay: blocks PriA binding to SSB C-terminal tail, primary screen, biochemical, AlphaScreen (AID 1272365);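 further: plate controls were negative control peptide for no effect and reference peptide for full effect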
# Details: AlphaScreen SSBct-PriA binding, biotinylated peptide; at 33 µM, stronger effect = higher value
row,SMILES,inhibition
1,O=C(c1ccc(-c2cccs2)cc1)N1CC(Oc2nccs2)C1,-9% (inactive)
2,NCCc1csc2nc(-c3cccc(F)c3)nn12,16% (inactive)
3,COc1ccc(OC)c(NC(=O)CSc2nccn2-c2cccc(C(F)(F)F)c2)c1,10% (inactive)
4,COc1ccc(CCNS(=O)(=O)c2cccc([N+](=O)[O-])c2)cc1,0.99% (inactive)
5,CCc1cc(=O)[nH]c2nnc(SCC#N)n12,-14% (inactive)
6,COc1cc(NC(=O)Cc2c(C)noc2C)ncn1,-19% (inactive)
7,COc1ccc(-c2nnc(SC(=O)N3c4ccccc4Sc4ccccc43)o2)cc1,42.2% (active)
8,Cc1cc2ncc(NC(=O)NCCOc3ccccc3)cn2n1,-12% (inactive)
9,COc1ccccc1-n1cnc2cc(NS(=O)(=O)c3ccccc3)ccc21,73.9% (active)
10,O=C(Cc1ccc(F)cc1)NCC1(c2ccsc2)CCCC1,-6% (inactive)
11,COc1ccc(OC)c2sc(N(CCCN3CCOCC3)C(=O)c3cc(C)no3)nc12,3% (inactive)
12,O=C(COc1ccccc1F)NNC(=O)c1ccc(N2CCCCC2)c([N+](=O)[O-])c1,13.6% (inactive)
13,Cc1ccc(Nc2cc(C)nc3c(C)ccc([N+](=O)[O-])c23)cc1,106% (active)
14,Cc1cc(SCC(=O)Nc2ccc(OC(F)F)cc2)nc2ccccc12,-2% (inactive) and -21% (inactive)
15,Cc1ccc2cccc(C(=O)N3CC(S(=O)(=O)Cc4ccco4)C3)c2n1,-1% (inactive)
16,COc1cc(/C=C2\Oc3cc(OCC(=O)O)ccc3C2=O)cc(OC)c1OC,-2% (inactive)
17,Cc1ccc2cc(C)c(N3CCC(C)CC3)nc2c1,-34.6% (inactive)
18,CC(NC(=O)c1ccccc1)C(c1ccccc1)N(C)C (stereo not drawn),25% (inactive)
19,COCCN1CCCc2ccc(NS(=O)(=O)c3ccc(C)c(Cl)c3)cc21,54% (active)
20,CCOC(=O)c1c(-c2ccc(F)cc2)csc1NC(=O)CSc1n[nH]c(N)n1,9% (inactive)
21,CN1CCN(C(=O)c2ccc(-c3ccc(Br)cc3)o2)CC1,39% (active) and 2.72% (inactive)
22,COc1ccc(NC(=O)COC(=O)Cn2c(C)nc3ccccc32)cc1OC,-8.33% (inactive)
23,COc1ccc(-n2nnc(C(=O)OCc3ccccc3C)c2C)cc1,-5% (inactive)
24,Cc1ccc(-c2csc(NC(=O)[C@H](C(C)C)N3C(=O)c4ccccc4C3=O)n2)cc1,-1% (inactive)

row,SMILES,inhibition
1,CCCCCCCCn1c(NS(=O)(=O)c2ccc(Cl)cc2)c(S(=O)(=O)c2ccccc2)c2nc3ccccc3nc21,49.6% (inactive)
2,CCCCOCCCn1c(NS(=O)(=O)c2ccccc2)c(S(=O)(=O)c2ccc(C)cc2)c2nc3ccccc3nc21,67.3% (active)
3,C=CCOc1ccc(C(O)=C2C(=O)C(=O)N(CCOC)C2c2cccnc2)cc1 (stereo not drawn),0.46% (inactive)
4,CCOc1cc(/C=C2/N=C(c3ccc(C(C)(C)C)cc3)OC2=O)cc(Cl)c1OS(C)(=O)=O,62.1% (active)
5,O=C(c1ccc(F)cc1)c1cn(Cc2ccc(F)cc2)c2cc3c(cc2c1=O)OCCO3,115% (active)
6,O=S(=O)(CCc1ccccc1)NCC(O)c1ccoc1 (stereo not drawn),-25% (inactive)
7,OC(COCc1ccco1)CN1CCN(c2ccccc2)CC1 (stereo not drawn),-2.32% (inactive)
8,COc1cc(NC(=O)NCCc2ccc3c(c2)CCCN3C)cc(OC)c1,63% (active)
9,COc1ccccc1CCNC(=O)CSc1nnc2ccc(-c3cccnc3)nn12,-8.11% (inactive) and 15% (inactive)
10,Cn1cc(C(=O)NCC2(c3ccsc3)CCCC2)nn1,-24% (inactive)
11,Cc1ccccc1OCC(=O)NCCS(=O)(=O)N1CCN(Cc2ccccc2)CC1,-5% (inactive)
12,COc1ccc2nc(N=C(N)NC(=O)N3c4ccccc4Sc4ccccc43)nc(C)c2c1,-5.89% (inactive)
13,O=C(Cc1cc(-c2ccc3c(c2)OCO3)on1)Nc1ccc(OC(F)(F)F)cc1,1% (inactive)
14,Cc1c(N)nc(-c2ccccn2)nc1Cl,47.3% (inactive)
15,Cn1cccc1CN(Cc1cccs1)C(=O)c1ccccc1S(=O)(=O)C(F)F,20% (inactive)
16,O=C(c1ccc(N2CCCCC2)nn1)N(Cc1ccccc1)c1ccccn1,-19% (inactive)
17,O=C(CSc1nnc(-c2ccc3c(c2)OCCO3)o1)Nc1nc(-c2ccccc2)cs1,-3% (inactive)
18,COC(=O)Nc1nc(CC(=O)Nc2ccccc2OC)cs1,-13% (inactive)
19,NCc1n[nH]c(=O)c2ccccc12,-2% (inactive) and -4% (inactive)
20,COC(=O)c1c(NC(=O)c2cc(C)no2)sc2c1CCCC2,0% (inactive)
21,CC1CCN(c2nc(-c3ccccn3)nc3ccccc23)CC1,102% (active)
22,COc1ccc(CCC(=O)N2CCC(Oc3cc(C)oc(=O)c3)C2)cc1Br (stereo not drawn),4% (inactive)
23,CC(C)c1cc(=O)n(CC(=O)Nc2ccccc2C#N)cn1,-2% (inactive)
24,COc1ccc(N2CCn3c(SCC(=O)Nc4ccc(OC)cc4OC)nnc32)cc1,-12% (inactive)

row,SMILES,inhibition
1,CCOC(=O)c1c(C)n(-c2ccc(C)cc2)c2ccc(OCC(O)CNCc3ccco3)cc12 (stereo not drawn),69% (active)
2,Cc1cccc(CCNS(=O)(=O)c2ccc3c(c2)NC(=O)CO3)c1,1.31% (inactive)
3,CC(C)CS(=O)(=O)C1CCN(C(=O)c2cccc(Oc3ccc(F)cc3)c2)CC1,-1% (inactive)
4,CCc1nc(-c2ccc(N3CCN(C(=O)c4cc5cccc(OC)c5o4)CC3)nc2)no1,-1% (inactive)
5,COc1ccc(NC(=O)Nc2ccc(N3CCOCC3)cc2)cc1,-16% (inactive)
6,CCCN1CCCc2cc(CCNS(=O)(=O)Cc3cccc(C)c3)ccc21,73% (active)
7,Cc1ccc2nc(N(CCN(C)C)C(=O)c3ccc(S(=O)(=O)N4CCCCCC4)cc3)sc2c1,35% (active)
8,CS(=O)(=O)N1CCC(CNC(=O)c2ccc(OC(F)(F)F)cc2)CC1,-25% (inactive)
9,COc1cccc(NC(=O)C2C(c3ccccc3)C2(Cl)Cl)c1 (stereo not drawn),-12.2% (inactive)
10,CCSc1ccccc1C(=O)N1CCN(C(=O)C2CC2c2ccccc2)CC1 (stereo not drawn),-7% (inactive)
11,Cc1c(NC(=O)CSc2cccc3cccnc23)c(=O)n(-c2ccccc2)n1C,96% (active)
12,O=C(c1ccccc1)c1sc(NC(=O)c2cc(-c3ccccc3)nc3ccccc23)nc1-c1ccccc1,10% (inactive)
13,Cc1cc(NC(=O)C(C)(C)Oc2ccc(Cl)cc2)n(-c2nc3c(c(=O)[nH]2)CCC3)n1,-1% (inactive)
14,COc1cccc(Cn2cc(C(=O)c3ccccc3)c(=O)c3cc4c(cc32)OCCO4)c1,-13% (inactive)
15,CN(C)S(=O)(=O)c1ccc(C(=O)NCc2nnc(SCc3c(F)cccc3Cl)o2)cc1,6% (inactive) and -7% (inactive)
16,CN(C)[C@@H](CNC(=O)C(=O)Nc1ccc(F)c(Cl)c1)c1ccco1,-17% (inactive)
17,CON=Cc1ccc(N2CCOCC2)c([N+](=O)[O-])c1,-5.72% (inactive)
18,C(#Cc1ccc2noc(-c3ccccc3)c2c1)c1ccccc1,-6% (inactive)
19,O=C(Nc1nc(-c2ccccn2)cs1)c1ccc(-c2ccccc2)cc1,-19% (inactive)
20,CCCS(=O)(=O)N1CCc2ccc(NC(=O)c3ccc(Br)o3)cc2C1,-14% (inactive)
21,CCOC(=O)c1c(NC(=O)CSc2nnc(CN3CCOCC3)n2C)sc2c1CCCC2,-3.23% (inactive)
22,O=C(ON=Cc1ccc(N2CCCCC2)c([N+](=O)[O-])c1)c1c(F)cccc1F,41.1% (active)
23,CC(CCC(C)C)=NNc1ccc(S(N)(=O)=O)cc1[N+](=O)[O-],42.4% (active)
24,Cc1cccc(NC(=O)Nc2ccc(Nc3ccc(-n4cccn4)nn3)cc2)c1C,66% (active) and 33% (inactive)

row,SMILES,inhibition
1,CC1(C)C(=O)NCCN1C(=O)Cc1ccc2c(c1)OCO2,-2% (inactive) and -8% (inactive)
2,CC(C)c1nnc(NC(=O)/C=C/c2cccs2)s1,-6% (inactive)
3,CCC1SC(=S)N(C)C1=O (stereo not drawn),-17% (inactive)
4,Cc1cc(-c2nnc(NC(=O)Cc3ccccc3)o2)n(C)n1,14% (inactive)
5,CCn1cc(NC(=O)N2CCCc3ccccc32)c2ccccc21,2% (inactive)
6,COc1cc(NS(=O)(=O)CCc2ccccc2)ccc1N1CCCC1=O,-16% (inactive)
7,CCOC(=O)c1sc(NC(=O)CSc2nnc(CNC(=O)c3ccc(Cl)cc3Cl)n2C)c(C(=O)OCC)c1C,5% (inactive) and -12% (inactive)
8,Cc1ccc(-n2ncc3c(=O)[nH]c(-n4nc(C)cc4NC(=O)Cc4ccccc4)nc32)cc1,-5% (inactive)
9,CCCN1CCCc2cc(CCNC(=O)C(=O)Nc3ccc(OC(F)(F)F)cc3)ccc21,-6% (inactive)
10,CCOc1ccc(-c2ccc(=O)n(CCNC(=O)C3CC3)n2)cc1,6% (inactive)
11,Cc1ccc(/C=C/S(=O)(=O)N2CC(S(=O)(=O)c3ccc(F)cc3)C2)cc1,-9% (inactive)
12,Cc1ccccc1NC(=O)CSc1ccc2nnc(-c3ccccn3)n2n1,-4.51% (inactive)
13,Cc1cnc(-c2ccccn2)nc1N,151% (active)
14,O=C(c1cc(Cl)sc1Cl)N(CC1CCCO1)c1nc2c(F)cc(F)cc2s1 (stereo not drawn),-20% (inactive)
15,O=S(=O)(Nc1ccc2[nH]ncc2c1)c1ccccc1Cl,1.19% (inactive)
16,CCOc1cc(-c2nnc(NC(=O)c3cc(Cl)ccc3Cl)o2)cc(OCC)c1OCC,0% (inactive)
17,N#Cc1nccnc1N1CCC(CNC(=O)c2cc(=O)c3ccccc3o2)CC1,-11% (inactive)
18,CN1CCC(=O)N([C@H](CO)Cc2ccccc2)CC1,-2.41% (inactive)
19,Cc1cc(-c2nnc(NC(=O)C(C)C)o2)nn1C,-2% (inactive)
20,O=C(Nc1nc2ccccc2s1)C(=O)NC1CC1,3% (inactive)
21,CC(=O)Nc1ccc(OCC(O)CN(c2ccc(C)cc2)S(C)(=O)=O)cc1 (stereo not drawn),-18% (inactive)
